Compound activity deposited in PubChem by ICCB-Longwood Screening Facility, Harvard Medical School.
Mtb MenB inh = Mtb MenB enzyme inhibition; MenB enzyme assay, absorbance read-out; hit rate 0.43% among 100,000; inhibition, % (concentration not given with the values); in the data active = inhibition above about 21%, passing the limit was not always enough
Target sequence (P9WNP5 whole entry, looked up): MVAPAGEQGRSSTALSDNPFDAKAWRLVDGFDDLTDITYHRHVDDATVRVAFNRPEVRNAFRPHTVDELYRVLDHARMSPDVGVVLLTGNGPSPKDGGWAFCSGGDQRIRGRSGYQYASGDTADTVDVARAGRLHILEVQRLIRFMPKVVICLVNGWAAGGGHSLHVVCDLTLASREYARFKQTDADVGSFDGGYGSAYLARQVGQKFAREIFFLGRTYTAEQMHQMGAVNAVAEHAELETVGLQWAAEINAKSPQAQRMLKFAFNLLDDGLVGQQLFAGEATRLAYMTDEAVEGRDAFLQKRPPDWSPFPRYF
Mtb MbtI inh = blocks the Mycobacterium tuberculosis siderophore enzyme MbtI. hit rate 0.89% among 100,000. AID 493033. purified MbtI enzyme, fluorescence intensity read-out. P9WFX0. inhibition, % (test concentration not listed); in the data active = inhibition mostly above about 56%, no sharp cut-off; inactive = mostly below about 77%
AID504770 = growth inhibitors of E. coli YBA685 in a screen for V. cholerae RctB (chromosome II replication) inhibitors; E. coli YBA685 rctB-dependent plasmid, OD600 growth, 3 h; hits give low values; z-score (concentration not given with the values); hit rate 0.27% among 130,000; AID 504770; in the data active = z-score below about -2, passing the limit was not always enough
Polio RdRp inh = poliovirus RNA polymerase inhibition. P03300. poliovirus polymerase elongation, fluorescence polarization; hits give low values. % elongation, % (compound at 16.7 µg/mL). hit rate 0.66% among 150,000. AID 588519; in the data active = % elongation below about 90%
* hit, by the source's call. Compounds with a hit are over-represented: about 1.4% of the library has one in this group of screens.

Screening COc1ccc(/C=C/C=C2/SC(=O)N(CC(=O)N3CCCC3)C2=O)cc1 returned Mtb MenB inh -397, Mtb MbtI inh -3, AID504770 -1.1 and Polio RdRp inh 104.
Screening O=C(Nc1ccccc1)c1nnn(Cc2ccccc2)c1NC(=O)C(F)(F)F returned Mtb MenB inh -14, AID504770 -1.1 and Polio RdRp inh 89*.
`Cc1nc2sccn2c(=O)c1S(=O)(=O)N1CCC(Cc2ccccc2)CC1` gave Mtb MenB inh -9, Mtb MbtI inh -41, AID504770 0.45 and Polio RdRp inh 100.
For O=c1oc2c3c(ccc2c2ccccc12)OCN(Cc1ccc(Cl)cc1)C3 the results were Polio RdRp inh 88*.
For COC(=O)Cn1c(C(=O)OC)cc2c1ccn2C the results were Mtb MenB inh 33*, Mtb MbtI inh 24, AID504770 1.1 and Polio RdRp inh 103.
For COc1ccc(CN2COc3ccc4c(oc(=O)c5ccccc54)c3C2)cc1OC the results were Polio RdRp inh 100.
`O=C(c1cc2c(s1)CCC2)N1CCN(S(=O)(=O)c2cccc(Br)c2)CC1` gave Mtb MenB inh -20, Mtb MbtI inh -9, AID504770 -0.9 and Polio RdRp inh 102.
`COc1ccc(-c2cc(-c3ccccc3)c(C#N)c(SCC(O)CS(=O)(=O)Cc3ccccc3)n2)cc1` (centres undefined) gave Polio RdRp inh 108.
`Oc1ccc(O)cc1` gave Mtb MenB inh 3, Mtb MbtI inh 97*, AID504770 -0.2 and Polio RdRp inh 99.
Screening CC(C)Cn1cc(NC(=O)Nc2cccc(C(F)(F)F)c2)c2ccccc2c1=O returned Polio RdRp inh 70*.
CCOc1cc(CNc2ncn[nH]2)ccc1OCC(=O)NC(C)(C)C was read as Mtb MenB inh -12, Mtb MbtI inh -10, AID504770 -2.5* and Polio RdRp inh 101.
Screening Cc1ccc(Cl)cc1N1CCN(C(=O)c2cnn(-c3ccc(Cl)cc3)c2C2CCNCC2)CC1 returned Polio RdRp inh 106.
`CCN1CCN(CC2CCCCC2)CC1` gave Mtb MenB inh 34*, Mtb MbtI inh 8, AID504770 1.5 and Polio RdRp inh 100.
For COCCNC(=S)c1ccc(N(C)C)cc1 the results were Mtb MenB inh -52, Mtb MbtI inh 62*, AID504770 -0.35 and Polio RdRp inh 101.
For Cc1ccc(C(=O)N2CCN(c3ncnc4c3cnn4-c3ccccc3)CC2)cc1 the results were Mtb MenB inh -14, Mtb MbtI inh -13, AID504770 -4.2* and Polio RdRp inh 99.
Screening O=C1N=c2ccccc2=C1c1sc(N2CCCCC2)nc1O returned Mtb MenB inh -40, Mtb MbtI inh 81, AID504770 0.15 and Polio RdRp inh 58*.
For O=C(Cc1ccccc1)Nc1sc2c(c1C(=O)Nc1ccccc1)CCCCC2 the results were Polio RdRp inh 100.
For NC(=S)CC(=O)Nc1ccccc1 the results were Mtb MenB inh -36, Mtb MbtI inh 93*, AID504770 -0.05 and Polio RdRp inh 101.
Screening O=C1NCC(O)=C1/C=N/Nc1ccccc1 returned Mtb MenB inh 0, Mtb MbtI inh 45, AID504770 -4* and Polio RdRp inh 103.
For S=c1[nH]nc(SCc2cccs2)s1 the results were Mtb MenB inh 3, Mtb MbtI inh 102*, AID504770 0.15 and Polio RdRp inh 98.
O=c1[nH]c(CN2CCOCC2)nc2ccccc12 was read as Mtb MenB inh -13, Mtb MbtI inh -1, AID504770 -0.8 and Polio RdRp inh 70*.
For CCOC(=O)c1cnc2ccc(OCC)cc2c1NCCN(C)C the results were Mtb MenB inh -9, Mtb MbtI inh 35, AID504770 -0.95 and Polio RdRp inh 101.
For O=c1[nH][nH]c(=S)n1CC1CCCO1 (centres undefined) the results were Mtb MenB inh -17, Mtb MbtI inh 83, AID504770 0.05 and Polio RdRp inh 95.
`CCN(CC)C(=O)c1cc(-c2ccc(C)cc2)on1` gave Mtb MenB inh 5, AID504770 0 and Polio RdRp inh 100.
Screening CC(C)Cc1nnc(NS(C)(=O)=O)s1 returned Mtb MenB inh -31, Mtb MbtI inh 95*, AID504770 -0.1 and Polio RdRp inh 102.
CCn1cc(C(=O)O)c(=O)c2cc3c(cc21)OCO3 was read as Mtb MenB inh -7, Mtb MbtI inh -1, AID504770 -3.8* and Polio RdRp inh 102.
Screening COc1ccc(C2(CNC(=O)c3ccco3)CCOCC2)cc1 returned Mtb MenB inh -13, AID504770 0.15 and Polio RdRp inh 78*.
Screening CCOC(=O)C1=CC2c3ccc(Br)cc3C=CC2OC1=O (centres undefined) returned Mtb MenB inh -11, Mtb MbtI inh 7, AID504770 0.85 and Polio RdRp inh 102.
Screening CCN(CC)C(=O)c1cc(-c2ccccc2)on1 returned Mtb MenB inh 34*, Mtb MbtI inh 7, AID504770 0 and Polio RdRp inh 102.
Screening COc1ccc(NS(=O)(=O)c2ccc3oc4ccccc4c3c2)cc1OC returned Mtb MenB inh 0, Mtb MbtI inh -6, AID504770 -0.45 and Polio RdRp inh 100.
Screening COc1ccc(CN(Cc2nc3ccccc3c(=O)[nH]2)C(=O)NCc2ccccc2)cc1 returned Mtb MenB inh -41, Mtb MbtI inh 6, AID504770 -3.5* and Polio RdRp inh 105.
CC(=O)NC(=S)Nc1cccc(C)c1 was read as Mtb MenB inh -16, Mtb MbtI inh 6, AID504770 -1.6 and Polio RdRp inh 101.
`COC(=O)c1ccc(NC(=O)C(C)Sc2nc3c(c(=O)[nH]2)CCCC3)cc1` (centres undefined) gave Mtb MenB inh -6, Mtb MbtI inh 81*, AID504770 -0.6 and Polio RdRp inh 102.
`COC(=O)c1ccc(Nc2ncnc3ccccc23)cc1` gave Mtb MenB inh 4, AID504770 -0.7 and Polio RdRp inh 106.
Nc1n[nH]c2cc(=O)[nH]c(O)c12 was read as Mtb MenB inh -44, Mtb MbtI inh 5, AID504770 1.5 and Polio RdRp inh 5.0*.
Screening O=C1CSc2ccc(C(=O)OCC(=O)N3CCCc4ccccc43)cc2N1 returned Mtb MenB inh 8, Mtb MbtI inh 60*, AID504770 0.1 and Polio RdRp inh 102.
For CCCCNC(=O)CCC(=O)NNc1nc2ccccc2c2nc(C)nn12 the results were Polio RdRp inh 81*.
O=C(OCn1nnc2ccccc2c1=O)C1CCCCC1 was read as Mtb MenB inh 23, Mtb MbtI inh 6, AID504770 0.3 and Polio RdRp inh 102.
COc1ccccc1-c1nnc(SCCNc2ncnc3sc4c(c23)CCC4)n1C was read as Mtb MenB inh -21, Mtb MbtI inh 16, AID504770 1.9 and Polio RdRp inh 101.
Screening Nc1cc(=O)[nH]c2n[nH]c(=S)n12 returned Mtb MenB inh 33*, Mtb MbtI inh 100*, AID504770 -0.4 and Polio RdRp inh 101.
`CSc1nc2c(sc(=S)n2-c2ccccc2C)c(=O)n1-c1ccccc1C` gave Mtb MenB inh -3, Mtb MbtI inh 62*, AID504770 1.1 and Polio RdRp inh 97.
Screening O/N=C/c1c(O)ccc2ccccc12 returned Mtb MenB inh 32*, Mtb MbtI inh -49, AID504770 -0.05 and Polio RdRp inh 98.
For NNc1nnc(-c2ccccc2)c(-c2ccccc2)n1 the results were Mtb MenB inh -41, Mtb MbtI inh 73*, AID504770 3 and Polio RdRp inh 100.
